Legend:
Assay in all cases: DAPPL (digital affinity profiling via proximity ligation, sequencing); 10 mM Tris-HCl pH 7.5, 50 mM NaCl, 1 mM DTT, 4% glycerol, room temperature, 30 min; GST-TFs on glutathione beads, 16-mer random dsDNA library, 0.1% formaldehyde crosslink after washing; high values mean tight binding
Settings in all cases: protein: recombinant; tags: N-terminal GST; dsDNA, one strand shown
FLI1 = biological target: T1, FLI1 (Homo sapiens, UniProt Q01543 1-452)
T1 sequence: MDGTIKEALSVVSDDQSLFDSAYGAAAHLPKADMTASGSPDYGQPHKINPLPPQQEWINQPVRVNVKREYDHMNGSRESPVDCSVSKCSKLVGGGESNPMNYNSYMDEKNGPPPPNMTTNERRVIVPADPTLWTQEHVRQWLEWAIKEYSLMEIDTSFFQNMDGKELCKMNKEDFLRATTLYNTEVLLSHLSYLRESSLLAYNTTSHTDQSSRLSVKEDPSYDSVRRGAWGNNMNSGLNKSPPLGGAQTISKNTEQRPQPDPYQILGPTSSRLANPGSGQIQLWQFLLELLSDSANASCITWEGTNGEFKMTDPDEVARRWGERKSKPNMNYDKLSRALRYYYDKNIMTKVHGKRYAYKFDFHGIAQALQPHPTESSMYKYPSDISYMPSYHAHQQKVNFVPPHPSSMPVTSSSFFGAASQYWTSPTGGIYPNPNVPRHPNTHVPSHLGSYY
Method in brief: (§1)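 Pools of DNA-barcoded human transcription factors, expressed in yeast as GST fusions on glutathione beads and combined with a tag-only sample, were incubated with 200 nmole of a 16-mer random double-stranded DNA library. Incubation took 30 min at room temperature in Tris/NaCl/DTT/glycerol buffer and was followed by washing, 0.1% formaldehyde crosslinking, proximity ligation (BsaI/T4 ligase, 1 h, 37 °C), PCR amplification and sequencing on an Illumina NextSeq500. Binding signal is the ratio of a hexamer's read frequency for a factor to its frequency for the tag-only sample.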

ELK1 = biological target: T2, ELK1 (Homo sapiens, UniProt P19419 1-428)
T2 sequence: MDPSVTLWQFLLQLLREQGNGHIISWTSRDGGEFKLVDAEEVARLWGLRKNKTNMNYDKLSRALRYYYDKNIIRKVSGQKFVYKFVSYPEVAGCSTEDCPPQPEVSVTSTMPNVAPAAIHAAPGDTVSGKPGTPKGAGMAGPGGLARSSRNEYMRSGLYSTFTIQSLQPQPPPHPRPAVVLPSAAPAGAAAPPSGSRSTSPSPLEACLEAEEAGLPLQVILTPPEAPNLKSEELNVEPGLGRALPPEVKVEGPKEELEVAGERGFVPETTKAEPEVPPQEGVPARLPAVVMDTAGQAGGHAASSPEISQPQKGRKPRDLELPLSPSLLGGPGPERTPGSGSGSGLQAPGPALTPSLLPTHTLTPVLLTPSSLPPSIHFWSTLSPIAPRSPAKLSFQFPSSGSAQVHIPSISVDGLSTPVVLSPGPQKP
Method in brief: as §1

GABPA = biological target: T3, GABPA (Homo sapiens, UniProt Q06546 1-454)
T3 sequence: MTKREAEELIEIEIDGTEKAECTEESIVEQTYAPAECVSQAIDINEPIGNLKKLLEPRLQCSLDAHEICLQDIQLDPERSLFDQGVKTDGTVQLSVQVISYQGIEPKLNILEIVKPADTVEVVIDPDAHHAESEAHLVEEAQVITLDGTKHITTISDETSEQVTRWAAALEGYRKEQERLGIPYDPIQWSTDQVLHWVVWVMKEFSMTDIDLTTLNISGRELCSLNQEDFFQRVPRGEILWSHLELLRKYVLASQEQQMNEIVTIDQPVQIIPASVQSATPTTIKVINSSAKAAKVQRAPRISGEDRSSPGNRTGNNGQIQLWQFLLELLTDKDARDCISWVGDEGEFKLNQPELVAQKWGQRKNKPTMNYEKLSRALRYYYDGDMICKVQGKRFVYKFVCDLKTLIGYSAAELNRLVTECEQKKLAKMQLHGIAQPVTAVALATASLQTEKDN
Method in brief: as §1

ERG = biological target: T4, ERG (Homo sapiens, UniProt P11308 1-479)
T4 sequence: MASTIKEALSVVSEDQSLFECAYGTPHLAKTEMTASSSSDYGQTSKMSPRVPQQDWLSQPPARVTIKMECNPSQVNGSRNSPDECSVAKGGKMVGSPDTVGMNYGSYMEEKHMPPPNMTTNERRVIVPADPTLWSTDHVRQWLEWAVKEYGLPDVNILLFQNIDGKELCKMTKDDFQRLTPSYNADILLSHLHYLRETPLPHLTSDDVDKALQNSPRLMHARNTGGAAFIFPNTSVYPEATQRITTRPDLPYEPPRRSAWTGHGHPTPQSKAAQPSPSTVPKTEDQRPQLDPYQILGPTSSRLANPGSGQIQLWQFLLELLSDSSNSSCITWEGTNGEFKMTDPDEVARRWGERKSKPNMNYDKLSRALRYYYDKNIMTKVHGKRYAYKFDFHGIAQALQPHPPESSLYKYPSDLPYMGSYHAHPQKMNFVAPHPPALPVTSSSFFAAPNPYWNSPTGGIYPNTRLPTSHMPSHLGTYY
Method in brief: as §1

ELF1 = ELF1 (Homo sapiens, UniProt P32519 1-619)
Method in brief: as §1

EHF = biological target: T5, EHF (Homo sapiens, UniProt Q9NZC4 1-300)
T5 sequence: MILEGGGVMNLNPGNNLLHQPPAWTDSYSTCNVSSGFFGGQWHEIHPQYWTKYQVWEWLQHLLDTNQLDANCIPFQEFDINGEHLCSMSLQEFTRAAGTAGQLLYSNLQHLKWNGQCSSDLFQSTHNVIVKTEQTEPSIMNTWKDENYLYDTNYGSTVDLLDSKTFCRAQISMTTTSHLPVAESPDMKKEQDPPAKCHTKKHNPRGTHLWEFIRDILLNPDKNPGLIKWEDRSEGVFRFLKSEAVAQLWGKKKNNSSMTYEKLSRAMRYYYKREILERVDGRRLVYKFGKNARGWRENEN
Method in brief: as §1

SPI1 = SPI1 (Homo sapiens, UniProt P17947 1-270)
Method in brief: as §1

SPIB = SPIB (Homo sapiens, UniProt Q01892 1-262)
Method in brief: as §1

ELK3 = biological target: T6, ELK3 (Homo sapiens, UniProt P41970 1-407)
T6 sequence: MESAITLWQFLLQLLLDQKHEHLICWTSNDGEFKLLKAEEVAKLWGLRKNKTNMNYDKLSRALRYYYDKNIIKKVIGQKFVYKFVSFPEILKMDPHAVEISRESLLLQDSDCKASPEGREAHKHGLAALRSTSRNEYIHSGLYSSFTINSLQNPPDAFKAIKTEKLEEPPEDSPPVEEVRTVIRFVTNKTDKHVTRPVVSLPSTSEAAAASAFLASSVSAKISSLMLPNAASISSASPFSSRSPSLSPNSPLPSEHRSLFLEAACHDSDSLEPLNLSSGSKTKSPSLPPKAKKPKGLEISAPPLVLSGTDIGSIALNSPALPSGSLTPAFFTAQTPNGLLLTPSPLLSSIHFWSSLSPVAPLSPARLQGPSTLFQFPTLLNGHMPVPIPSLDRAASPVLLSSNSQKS
Method in brief: as §1

Sequence of SPIB (Q01892 whole entry): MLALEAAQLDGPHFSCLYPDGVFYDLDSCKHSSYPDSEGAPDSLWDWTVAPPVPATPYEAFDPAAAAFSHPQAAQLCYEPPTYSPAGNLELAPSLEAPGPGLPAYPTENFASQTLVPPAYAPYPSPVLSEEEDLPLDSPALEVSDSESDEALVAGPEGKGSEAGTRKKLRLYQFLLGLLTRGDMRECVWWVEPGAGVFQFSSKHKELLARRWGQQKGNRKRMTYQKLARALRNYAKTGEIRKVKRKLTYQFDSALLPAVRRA
Sequence of ELF1 (P32519 whole entry): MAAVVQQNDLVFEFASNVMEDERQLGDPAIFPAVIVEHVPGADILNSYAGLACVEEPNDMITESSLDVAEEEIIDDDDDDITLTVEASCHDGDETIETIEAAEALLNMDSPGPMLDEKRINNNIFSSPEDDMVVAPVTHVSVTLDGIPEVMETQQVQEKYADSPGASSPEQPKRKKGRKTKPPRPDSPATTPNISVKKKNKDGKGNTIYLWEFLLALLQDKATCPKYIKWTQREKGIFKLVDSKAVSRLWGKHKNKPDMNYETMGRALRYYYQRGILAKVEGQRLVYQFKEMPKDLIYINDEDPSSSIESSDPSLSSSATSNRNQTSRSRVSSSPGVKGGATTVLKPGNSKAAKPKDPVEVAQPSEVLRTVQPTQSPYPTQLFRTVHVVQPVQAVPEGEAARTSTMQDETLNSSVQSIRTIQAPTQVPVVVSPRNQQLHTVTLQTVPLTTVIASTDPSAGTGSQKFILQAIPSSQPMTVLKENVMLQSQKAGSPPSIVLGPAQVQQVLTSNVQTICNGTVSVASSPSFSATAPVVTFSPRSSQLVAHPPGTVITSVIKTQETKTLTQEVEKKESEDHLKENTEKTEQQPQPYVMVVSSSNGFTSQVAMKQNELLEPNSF

TTTGGG
binding signal (FLI1): 1.27 fold enrichment (6-mer frequency, TF over GST control) | binding signal (ELK1): 1.34 fold enrichment (6-mer frequency, TF over GST control) | binding signal (GABPA): 1.37 fold enrichment (6-mer frequency, TF over GST control) | binding signal (ERG): 1.25 fold enrichment (6-mer frequency, TF over GST control) | binding signal (ELF1): 1.25 fold enrichment (6-mer frequency, TF over GST control) | binding signal (EHF): 1.28 fold enrichment (6-mer frequency, TF over GST control) | binding signal (SPI1): 1.4 fold enrichment (6-mer frequency, TF over GST control) | binding signal (SPIB): 1.18 fold enrichment (6-mer frequency, TF over GST control) | binding signal (ELK3): 1.29 fold enrichment (6-mer frequency, TF over GST control)
